Measured values as given in PubChem BioAssay AID1159580 (chemical genetic matrix, 2015).
The campaign covered roughly 5,500 compounds. About 2,000 (36%) were called active. Roughly 18% stayed inconclusive and do not appear here. Cut-off read from the data, not from the text of the source: active = normalized growth mostly below about 0.91 (no sharp cut-off); inconclusive = no clear call, values can overlap the other calls; inactive = mostly above about 0.92. The list shows a part of the results.

Assay: chemical genetic growth profiling, strain panel (AID 1159580);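 note: tested at 20 µM; growth read once vehicle control cultures reached saturation at 30 °C; 1 = growth at the plate median or of vehicle wells; lower values mean less growth of the strain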
Settings: S. cerevisiae deletion strains, growth OD
[1] = locus YHR030C, strain SLT2, hits give low values
[2] = locus YHR079C, strain IRE1, hits give low values
[3] = locus YJL095W, strain BCK1, hits give low values
[4] = locus YJR066W, strain TOR1, hits give low values
[5] = locus YLR113W, strain HOG1, hits give low values
[6] = locus YNL183C, strain NPR1, hits give low values
[7] = locus YOR231W, strain MKK1, hits give low values
[8] = locus YPL256C, strain CLN2, hits give low values

Measured: normalized growth

COc1cccc([C@]2(O)CCCC[C@H]2CN(C)C)c1
inactive: locus YAL021C, strain ccr4, hits give low values 0.964 | locus YAL026C, strain drs2, hits give low values 0.968 | locus YAL030W, strain snc1, hits give low values 0.947 | locus YBL061C, strain skt5, hits give low values 0.968 | locus YBR009C, strain hhf1, hits give low values 0.965 | locus YBR023C, strain chs3, hits give low values 0.977 | locus YBR171W, strain sec66, hits give low values 0.962 | locus YBR231C, strain swc5, hits give low values 0.99 | locus YBR279W, strain paf1, hits give low values 0.975 | locus YCL011C, strain gbp2, hits give low values 0.972 | locus YCL016C, strain dcc1, hits give low values 0.973 | locus YCL061C, strain MRC1, hits give low values 0.987 | locus YCL069W, strain vba3, hits give low values 0.967 | locus YCR088W, strain abp1, hits give low values 0.973 | locus YDL005C, strain med2, hits give low values 0.965 | locus YDL040C, strain nat1, hits give low values 0.978 | locus YDR001C, strain nth1, hits give low values 0.963 | locus YDR069C, strain doa4, hits give low values 0.958 | locus YDR137W, strain rgp1, hits give low values 0.942 | locus YDR159W, strain sac3, hits give low values 0.932 | locus YDR195W, strain ref2 0.956 | locus YDR297W, strain sur2, hits give low values 0.966 | locus YDR334W, strain swr1, hits give low values 0.928 | locus YDR335W, strain msn5, hits give low values 0.958 | locus YDR392W, strain spt3, hits give low values 0.973 | locus YEL003W, strain gim4, hits give low values 0.971 | locus YEL037C, strain rad23, hits give low values 0.982 | locus YEL061C, strain CIN8 (second series), hits give low values 0.968 | locus YER015W, strain faa2, hits give low values 0.973 | locus YER016W, strain bim1, hits give low values 0.978 | locus YER111C, strain swi4, hits give low values 0.974 | locus YER155C, strain BEM2 (second series), hits give low values 0.97 | locus YFR010W, strain ubp6, hits give low values 0.955 | locus YGL167C, strain pmr1, hits give low values 0.967 | locus YGL173C, strain kem1, hits give low values 0.952 | locus YGL227W, strain vid30, hits give low values 0.963 | locus YGL240W, strain doc1, hits give low values 0.947 | locus YGL253W, strain hxk2, hits give low values 0.988 | locus YHR013C, strain ard1, hits give low values 0.937 | locus YHR027C, strain rpn1, hits give low values 0.959 | [1] 0.969 | [2] 0.963 | locus YHR142W, strain chs7, hits give low values 0.951 | locus YJL092W, strain hpr5, hits give low values 0.982 | locus YJL095W, strain BCK1 (second series), hits give low values 0.962 | [3] 1.01 | locus YJL115W, strain asf1, hits give low values 0.956 | locus YJL129C, strain trk1, hits give low values 0.983 | locus YJL154C, strain vps35, hits give low values 0.959 | locus YJL164C, strain tpk1, hits give low values 0.981 | locus YJL166W, strain qcr8, hits give low values 0.968 | locus YJL187C, strain SWE1, hits give low values 0.973 | [4] 0.935 | locus YKL160W, strain elf1, hits give low values 0.981 | locus YKR026C, strain gcn3, hits give low values 0.977 | locus YKR091W, strain srl3, hits give low values 0.98 | locus YLL001W, strain dnm1, hits give low values 0.981 | locus YLL026W, hits give low values 0.949 | locus YLL041C, strain sdh2, hits give low values 0.971 | locus YLR027C, strain aat2, hits give low values 0.944 | [5] 0.981 | locus YLR221C, strain rsa3, hits give low values 0.971 | locus YLR258W, strain gsy2, hits give low values 0.971 | locus YLR262C, strain YPT6 (second series), hits give low values 0.962 | locus YLR320W, strain mms22, hits give low values 0.964 | locus YLR342W, strain FKS1, hits give low values 0.99 | locus YLR357W, strain rsc2, hits give low values 0.997 | locus YLR370C, strain arc18, hits give low values 0.974 | locus YLR384C, strain iki3, hits give low values 0.974 | locus YML120C, strain ndi1, hits give low values 0.979 | locus YMR058W, strain fet3, hits give low values 0.978 | locus YMR125W, strain sto1, hits give low values 0.963 | locus YMR129W, hits give low values 0.987 | locus YMR205C, strain PFK2, hits give low values 0.961 | locus YMR231W, strain pep5, hits give low values 0.967 | locus YNL071W, strain lat1, hits give low values 0.98 | [6] 0.941 | locus YNL209W, strain ssb2, hits give low values 0.966 | locus YNL248C, strain rpa49, hits give low values 0.989 | locus YNL322C, strain KRE1 (second series), hits give low values 0.97 | locus YNR049C, strain mso1, hits give low values 0.969 | locus YOR001W, strain rrp6, hits give low values 0.968 | locus YOR070C, strain gyp1, hits give low values 0.978 | locus YOR080W, strain dia2, hits give low values 0.969 | locus YOR083W, strain WHI5, hits give low values 0.968 | locus YOR106W, strain vam3, hits give low values 0.969 | [7] 0.96 | locus YOR265W, strain rbl2, hits give low values 0.978 | locus YOR270C, strain vph1, hits give low values 0.945 | locus YOR290C, strain snf2, hits give low values 0.966 | locus YPL051W, strain arl3, hits give low values 0.987 | locus YPL078C, strain atp4, hits give low values 0.968 | locus YPL106C, strain sse1, hits give low values 0.916 | locus YPL240C, strain hsp82, hits give low values 0.974 | [8] 0.978

N#C/C(=C\c1ccccc1Sc1ccc(Cl)cc1)S(=O)(=O)c1ccccn1
active: [5] 0.821
inactive: locus YAR019C, strain CDC15, hits give low values 0.972 | locus YBL105C, strain PKC1, hits give low values 0.968 | locus YBR135W, strain CKS1, hits give low values 0.957 | locus YBR136W, strain MEC1, hits give low values 0.966 | locus YBR160W, strain CDC28, hits give low values 0.973 | locus YDL017W, strain CDC7, hits give low values 0.982 | locus YDL028C, strain MPS1, hits give low values 0.971 | locus YDL101C, strain DUN1, hits give low values 0.963 | locus YDL108W, strain KIN28, hits give low values 0.962 | locus YDL132W, strain cdc53, hits give low values 0.959 | locus YDL214C, strain PRR2, hits give low values 0.901 | locus YDR052C, strain DBF4, hits give low values 0.98 | locus YDR054C, strain cdc34, hits give low values 0.969 | locus YDR226W, strain ADK1, hits give low values 0.968 | locus YDR477W, strain SNF1, hits give low values 0.873 | locus YER123W, strain YCK3, hits give low values 0.88 | locus YER133W, strain GLC7, hits give low values 0.909 | locus YFL009W, strain cdc4, hits give low values 0.967 | locus YFL029C, strain CAK1, hits give low values 0.968 | locus YFR003C, strain YPI1, hits give low values 0.97 | locus YFR019W, strain FAB1, hits give low values 0.926 | locus YFR028C, strain CDC14, hits give low values 0.962 | locus YGR040W, strain KSS1, hits give low values 0.871 | locus YGR052W, strain FMP48, hits give low values 0.883 | locus YGR092W, strain DBF2, hits give low values 0.772 | [1] 0.858 | [2] 0.956 | locus YHR082C, strain KSP1, hits give low values 0.939 | locus YHR205W, strain SCH9, hits give low values 0.872 | locus YIL147C, strain SLN1, hits give low values 0.97 | [3] 0.875 | locus YJL128C, strain PBS2, hits give low values 0.925 | locus YJL157C, strain FAR1, hits give low values 0.897 | locus YJR016C, strain ILV3, hits give low values 0.971 | locus YJR066W, strain TOR1 (second series), hits give low values 0.883 | [4] 0.938 | locus YKL048C, strain ELM1, hits give low values 0.852 | locus YKL067W, strain YNK1, hits give low values 0.9 | locus YKL101W, strain HSL1, hits give low values 0.875 | locus YKL193C, strain SDS22, hits give low values 0.961 | locus YKL203C, strain TOR2, hits give low values 0.936 | locus YLR133W, strain CKI1, hits give low values 0.889 | locus YLR403W, strain SFP1, hits give low values 0.802 | locus YML070W, strain DAK1, hits give low values 0.886 | locus YMR001C, strain CDC5, hits give low values 0.964 | locus YMR205C, strain PFK2 (second series), hits give low values 0.908 | locus YMR277W, strain FCP1, hits give low values 0.963 | locus YNL006W, strain LST8, hits give low values 0.959 | locus YNL020C, strain ARK1, hits give low values 0.891 | locus YNL161W, strain CBK1, hits give low values 0.968 | [6] 0.934 | locus YNL207W, strain RIO2, hits give low values 0.968 | locus YNL222W, strain SSU72, hits give low values 0.959 | locus YNL307C, strain MCK1 (second series), hits give low values 0.877 | locus YOL078W, strain AVO1, hits give low values 0.955 | locus YOL136C, strain PFK27, hits give low values 0.846 | locus YOR061W, strain CKA2, hits give low values 0.851 | locus YOR119C, strain RIO1, hits give low values 0.939 | [7] 0.893 | locus YOR329C, strain SCD5, hits give low values 0.969 | locus YPL031C, strain PHO85, hits give low values 0.868 | locus YPL153C, strain RAD53, hits give low values 0.904 | locus YPL204W, strain HRR25, hits give low values 0.83 | locus YPL209C, strain IPL1, hits give low values 0.968 | [8] 0.926 | locus YPR025C, strain CCL1, hits give low values 0.961 | locus YPR106W, strain ISR1, hits give low values 0.973 | locus YPR111W, strain DBF20, hits give low values 0.942 | strain NNK1, hits give low values 0.964 | strain TSCII, hits give low values 0.956
